This is an account of results in PubChem BioAssay.

The source made the active and inactive calls.

Assay [1] in a line: optical density shifts of acrAB sulA E. coli – strain DRC41, OD650, 48 h, E. coli filamentation inducer project, primary screen (AID 1152).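 Further: E. coli MC1000 strain DRC41 lacking acrAB efflux pump and sulA.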 The following applies: higher = more signal, called active from +8 up or from −8 down.
Assay [2] in a line: probe aLefty1 binding on compound microarray – biochemical, small-molecule microarray, 635/667 nm fluorescence, primary screen (AID 1153).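 Further: score merges spot fluorescence with signal-to-noise ratio from the scanned slide images.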 The following applies: higher = more signal.
Assay [3] in a line: plasmodial surface anion channel blockers, osmotic lysis – cell-based, P. falciparum Indochina, OD700, 1 h, primary screen (AID 1154). The following applies: P. falciparum Indochina infected RBC osmotic lysis, higher = more signal, called active from +8 up or from −8 down.
A short description of assay [4]: plasmodial surface anion channel blockers, osmotic lysis – cell-based, P. falciparum Indochina, OD700, 2 h, primary screen (AID 1155).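 Further: lysis reports solute entry through the parasite surface anion channel PSAC.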 The following applies: P. falciparum Indochina infected erythrocytes, higher = more signal, called active from +8 up or from −8 down.
The nature of assay [5]: changes in parasitized red cell lysis, either direction – P. falciparum Indochina, OD700, 3 h, PSAC antagonist project, primary screen (AID 1156). The note with it: P. falciparum-infected erythrocytes, osmotic lysis, higher = more signal, called active from +8 up or from −8 down.
The nature of assay [6]: plasmodial surface anion channel blockers, osmotic lysis – cell-based, P. falciparum Indochina, OD700, 18 h, primary screen (AID 1157). The following applies: P. falciparum Indochina infected erythrocytes, osmotic lysis OD700, 18 h; higher = more signal, called active from +8 up or from −8 down.
A short description of assay [7]: S6 kinase pathway phospho-S6 level changes – cell-based, A549, cytoblot, luminescence, serum-stimulated, primary screen (AID 1158).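 Further: serum-stimulated A549 lung adenocarcinoma cells; signal is phosphorylated S6 detected by cytoblot immunostaining with HRP secondary.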 The note with it: 5 h, higher = more signal.
For assay [8], the target named is NADPH oxidase 2 (Homo sapiens) (UniProt P04839). The assay is described as follows: compounds shifting NOX2 Amplex Red fluorescence – cell-based, HEK293-NOX2, PMA-stimulated, NOX inhibitor project, primary screen (AID 1159). Further: test concentration not given here. The following applies: 45 min, higher = more signal, called active from +8 up or from −8 down.
NADPH oxidase 2 (Homo sapiens), sequence (P04839 whole entry, looked up): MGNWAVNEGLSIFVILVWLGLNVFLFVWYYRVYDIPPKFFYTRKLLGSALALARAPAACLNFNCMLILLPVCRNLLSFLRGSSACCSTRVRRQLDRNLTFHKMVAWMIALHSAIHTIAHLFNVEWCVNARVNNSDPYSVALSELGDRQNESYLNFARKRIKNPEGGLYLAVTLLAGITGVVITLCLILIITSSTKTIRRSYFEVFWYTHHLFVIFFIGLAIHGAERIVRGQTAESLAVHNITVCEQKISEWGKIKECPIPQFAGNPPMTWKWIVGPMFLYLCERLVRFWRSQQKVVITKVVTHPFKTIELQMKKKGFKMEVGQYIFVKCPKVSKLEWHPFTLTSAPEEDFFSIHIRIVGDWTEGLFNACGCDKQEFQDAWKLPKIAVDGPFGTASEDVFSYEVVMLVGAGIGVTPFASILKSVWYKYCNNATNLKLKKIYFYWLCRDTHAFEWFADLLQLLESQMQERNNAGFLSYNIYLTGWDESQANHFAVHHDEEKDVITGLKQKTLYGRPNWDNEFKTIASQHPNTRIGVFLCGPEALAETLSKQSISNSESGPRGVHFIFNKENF
The target of assay [9] is NADPH oxidase 4 (Homo sapiens) (UniProt Q9NPH5). The assay is described as follows: compounds shifting NOX4 Amplex Red fluorescence – cell-based, HEK293-NOX4, tetracycline-induced, NOX inhibitor project, primary screen (AID 1160). The following applies: HEK293-NOX4, Amplex Red H2O2 fluorescence, 45 min; higher = more signal, called active from +8 up or from −8 down.
NADPH oxidase 4 (Homo sapiens), sequence (Q9NPH5 whole entry, looked up): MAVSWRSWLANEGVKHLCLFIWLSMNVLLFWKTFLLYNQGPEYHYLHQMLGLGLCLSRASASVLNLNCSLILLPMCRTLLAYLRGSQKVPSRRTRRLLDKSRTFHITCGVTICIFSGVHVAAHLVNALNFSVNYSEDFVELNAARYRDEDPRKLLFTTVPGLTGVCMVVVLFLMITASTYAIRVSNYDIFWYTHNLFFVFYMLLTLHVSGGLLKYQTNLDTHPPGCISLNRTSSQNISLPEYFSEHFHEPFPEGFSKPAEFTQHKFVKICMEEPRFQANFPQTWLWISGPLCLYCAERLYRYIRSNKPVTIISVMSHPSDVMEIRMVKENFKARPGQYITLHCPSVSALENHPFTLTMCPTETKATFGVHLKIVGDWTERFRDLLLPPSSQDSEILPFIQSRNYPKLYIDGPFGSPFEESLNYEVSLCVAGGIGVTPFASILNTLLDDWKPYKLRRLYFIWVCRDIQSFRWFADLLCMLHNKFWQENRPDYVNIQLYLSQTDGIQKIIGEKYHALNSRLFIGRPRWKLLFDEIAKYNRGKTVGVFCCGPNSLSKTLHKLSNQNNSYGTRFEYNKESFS
Assay [10] deals with NADPH oxidase 5 (Homo sapiens) (UniProt Q96PH1). The assay is described as follows: compounds shifting NOX5 Amplex Red fluorescence – cell-based, HEK293-NOX5, NOX inhibitor project, primary screen (AID 1161). The note with it: HEK293-NOX5, ionomycin, 45 min, higher = more signal.
NADPH oxidase 5 (Homo sapiens), sequence (Q96PH1 whole entry, looked up): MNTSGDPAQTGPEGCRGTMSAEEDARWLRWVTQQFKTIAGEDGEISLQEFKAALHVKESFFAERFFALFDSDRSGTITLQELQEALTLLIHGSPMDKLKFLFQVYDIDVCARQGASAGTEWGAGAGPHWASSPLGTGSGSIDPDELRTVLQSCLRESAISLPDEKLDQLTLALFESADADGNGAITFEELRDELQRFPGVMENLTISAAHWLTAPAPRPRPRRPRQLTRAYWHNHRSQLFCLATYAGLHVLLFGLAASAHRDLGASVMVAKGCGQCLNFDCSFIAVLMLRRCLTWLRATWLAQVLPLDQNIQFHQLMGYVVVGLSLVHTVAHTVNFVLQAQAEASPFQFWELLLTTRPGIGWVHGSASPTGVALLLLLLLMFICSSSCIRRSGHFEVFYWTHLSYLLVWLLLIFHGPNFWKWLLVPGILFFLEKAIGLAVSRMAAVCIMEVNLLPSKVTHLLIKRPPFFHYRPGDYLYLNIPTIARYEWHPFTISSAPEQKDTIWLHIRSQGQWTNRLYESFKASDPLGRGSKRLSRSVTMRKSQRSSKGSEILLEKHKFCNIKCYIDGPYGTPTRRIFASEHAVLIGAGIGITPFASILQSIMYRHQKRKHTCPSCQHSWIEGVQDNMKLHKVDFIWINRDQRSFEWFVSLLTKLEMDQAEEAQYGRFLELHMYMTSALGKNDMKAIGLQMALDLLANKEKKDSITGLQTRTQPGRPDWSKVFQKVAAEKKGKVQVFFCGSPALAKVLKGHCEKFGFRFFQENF
A short description of assay [11]: compound effects on lung adenocarcinoma cell viability – A549, calcein-AM fluorescence, 48 h, basal, profiling panel (AID 1162). Further: test concentration not given here. The note with it: higher = more signal.
Assay [12] can be described thus: compound effects on differentiated 3T3-L1 adipocyte viability – cell-based, 3T3-L1 adipocytes, calcein-AM fluorescence, 48 h, basal, profiling panel (AID 1163). Further: test concentration not given here. The following applies: 3T3-L1 adipocytes viability, higher = more signal.
A short description of assay [13]: compound effects on hepatocellular carcinoma cell viability – HepG2, calcein-AM fluorescence, 48 h, basal, profiling panel (AID 1164). Further: test concentration not given here. The following applies: higher = more signal.
Assay [14] is described as follows: compound effects on multiple myeloma cell viability – MM1S, calcein-AM fluorescence, 48 h, basal, profiling panel (AID 1165).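 Further: viability of MM1S multiple myeloma cells under basal unstimulated conditions; test concentration not given here.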 The note with it: higher = more signal.
Assay [15] in a line: calcein-AM signal in unstimulated myeloma cells – cell-based, calcein-AM fluorescence, 48 h, PK04 Diversity Set, profiling panel (AID 1166).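 Further: cells grown under basal conditions without added stimulus; test concentration not given here.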 The following applies: RPMI8226 myeloma viability, higher = more signal.
Assay [16] in a line: JC-1 mitochondrial signal, unstimulated HepG2 cells – cell-based, JC-1 fluorescence, 24 h, 100 nL compound, profiling panel (AID 1167). Further: test concentration not given here. The note with it: HepG2 mitochondrial potential, higher = more signal.
Assay [17] can be described thus: JC-1 mitochondrial signal, unstimulated adipocytes – cell-based, JC-1 fluorescence, 3T3-L1 adipocytes, 24 h, 100 nL compound, profiling panel (AID 1168). Further: test concentration not given here. The note with it: JC-1 mitochondrial fluorescence, higher = more signal, called active from +8 up or from −8 down.
Assay [18] is described as follows: JC-1 mitochondrial signal, unstimulated myeloma cells – cell-based, JC-1 fluorescence, RPMI8226, 24 h, 100 nL compound, profiling panel (AID 1169). Further: test concentration not given here. The note with it: JC-1 mitochondrial potential fluorescence, higher = more signal.
Assay [19] is described as follows: JC-1 mitochondrial signal, unstimulated MM1S myeloma – cell-based, JC-1 fluorescence, 24 h, 100 nL compound, profiling panel (AID 1170). Further: test concentration not given here. The note with it: MM1S mitochondrial potential, higher = more signal.
Assay [20] can be described thus: resazurin metabolic signal in A549 cells – cell-based, resazurin fluorescence, 24 h, PK04 Diversity Set, profiling panel (AID 1171). Further: test concentration not given here. The following applies: A549 viability, higher = more signal, called active from +8 up or from −8 down.

Take `O=C1C[C@@H](O)[C@@H](O)[C@@H]2[C@@H]3C(=O)N(c4cccc(Oc5ccccc5)c4)C(=O)[C@@H]3CC[C@H]12`: the z-score in [1] is -0.367 (inactive); in [3], 0.429 (inactive); in assay [4], 0.0618 (inactive); in assay [5], -0.195 (inactive); in assay [6] it was -0.0653 (inactive); in [7], -0.875. In addition, the z-score in [8] was -0.0166 (inactive); in assay [9] it was 0.6 (inactive); in assay [10], 0.124; in assay [11], -0.0402; in [12], -0.231; in assay [13], 0.0658. Also, the z-score in assay [14] is 0.258; in [15], -0.0527; in assay [16], -0.101; in assay [17], -1.02 (inactive); in [18] it was -0.308; in [19], 0.258. Moreover, in assay [20], the z-score was 0.16 (inactive). The compound further showed a composite z-score in assay [2] of 0.0446.

`CC(C)CON=C1C[C@@H](O)[C@@H](O)[C@@H]2[C@@H]3C(=O)N(c4cccc(Oc5ccccc5)c4)C(=O)[C@@H]3CC[C@@H]12`: the z-score in [1] is -0.211 (inactive); in assay [3], 2.34 (inactive); in [4], -0.696 (inactive); in [5] it was 1.07 (inactive); in assay [6], -1.36 (inactive); in assay [7], 0.6. The z-score was -0.191 (inactive) in assay [8]; 0.352 (inactive) in assay [9]; -0.51 in assay [10]; 1.52 in assay [11]; 0.797 in [12]; 0.626 in assay [13]. Also, the z-score was -0.779 in [14]; 0.0135 in assay [15]; 0.291 in assay [16]; 0.411 (inactive) in assay [17]; 0.615 in assay [18]; -1.78 in assay [19]. The z-score in [20] was -0.908 (inactive). In assay [2], the composite z-score was -0.321.

As to `C[C@@H](c1ccccc1)N1C(=O)[C@H]2[C@H]3[C@H](O)[C@H](O)CC(=NO[C@@H]4O[C@H](CO)[C@@H](O)[C@H](O)[C@H]4O)[C@H]3CC[C@H]2C1=O`, the z-score is 0.391 (inactive) in [1]; -0.483 (inactive) in assay [3]; -0.205 (inactive) in assay [4]; -0.0944 (inactive) in assay [5]; -0.0378 (inactive) in assay [6]; -0.0015 in assay [7]. In addition, the z-score is 1.5 (inactive) in assay [8]; -1.93 (inactive) in assay [9]; -0.63 in assay [10]; -0.306 in assay [11]; 0.221 in assay [12]; -0.492 in assay [13]. Further, the z-score is 0.254 in assay [14]; -0.599 in [15]; -0.364 in assay [16]; -0.507 (inactive) in assay [17]; 0.0338 in assay [18]; -0.15 in [19]. In addition, in [20], the z-score is -0.154 (inactive). Moreover, the composite z-score in assay [2] amounted to 1.16.

On to `CCCNC(=O)OC[C@H]1O[C@H](CCON=Cc2ccc(C(=O)N3[C@H](c4ccc(C)cc4)[C@@H](C)CC[C@H]3C(=O)OC)cc2)C=C[C@@H]1Oc1ccc(OC)cc1`, for which the z-score in assay [1] is 0.33 (inactive); in [3], 1.21 (inactive); in assay [4] it was 0.674 (inactive); in assay [5], 0.0952 (inactive); in assay [6] it was 0.612 (inactive); in assay [7], -0.619. Further, the z-score is 0.725 (inactive) in assay [8]; 0.611 (inactive) in assay [9]; 0.393 in assay [10]; -0.167 in assay [11]; 0.885 in [12]; -0.0578 in assay [13]. For the same compound, the z-score is -0.164 in assay [14]; -0.581 in [15]; 2.75 in [16]; -3.26 (inactive) in assay [17]; 0.694 in [18]; 0.235 in assay [19]. For the same compound, in [20], the z-score is -0.471 (inactive). Besides, the composite z-score in assay [2] is -0.16.

For `CC(C)CON=C1C[C@@H](O)[C@@H](O)[C@@H]2[C@@H]3C(=O)N(Cc4ccc5c(c4)OCO5)C(=O)[C@@H]3CC[C@H]12`, the z-score was -0.135 (inactive) in assay [1]; 1.22 (inactive) in assay [3]; 0.32 (inactive) in [4]; 0.337 (inactive) in [5]; 0.108 (inactive) in assay [6]; -0.27 in assay [7]. For the same compound, the z-score in [8] was -0.378 (inactive); in assay [9], 1.02 (inactive); in [10], -0.146; in assay [11] it was -0.223; in assay [12], -0.503; in assay [13], -0.479. The z-score in assay [14] was 0.119; in assay [15] it was -1.15; in assay [16], 0.174; in [17] it was -0.589 (inactive); in [18], 0.704; in assay [19], -0.146. Further, the z-score in assay [20] is 0.56 (inactive). Further, the composite z-score in assay [2] was -0.198.
